From the supplement of paper PMC3334620
The full ranking holds about 33,000 sequences; the median of “E-score (-0.5 to 0.5)” is about -0.016, and the highest 2% start at about 0.32. The sample holds the highest values, similar sequences and a random draw of the others, so the mix is not that of the screen.

What follows are sequences tested against T1, Stp1 (UniProt B3LFK1) (assay: PBM E-score (8-mer binding enrichment) (E-score (-0.5 to 0.5)); higher = stronger / more preferred TF binding). Settings: protein concentration: 200 nM; construct: GST-full length.
T1 sequence: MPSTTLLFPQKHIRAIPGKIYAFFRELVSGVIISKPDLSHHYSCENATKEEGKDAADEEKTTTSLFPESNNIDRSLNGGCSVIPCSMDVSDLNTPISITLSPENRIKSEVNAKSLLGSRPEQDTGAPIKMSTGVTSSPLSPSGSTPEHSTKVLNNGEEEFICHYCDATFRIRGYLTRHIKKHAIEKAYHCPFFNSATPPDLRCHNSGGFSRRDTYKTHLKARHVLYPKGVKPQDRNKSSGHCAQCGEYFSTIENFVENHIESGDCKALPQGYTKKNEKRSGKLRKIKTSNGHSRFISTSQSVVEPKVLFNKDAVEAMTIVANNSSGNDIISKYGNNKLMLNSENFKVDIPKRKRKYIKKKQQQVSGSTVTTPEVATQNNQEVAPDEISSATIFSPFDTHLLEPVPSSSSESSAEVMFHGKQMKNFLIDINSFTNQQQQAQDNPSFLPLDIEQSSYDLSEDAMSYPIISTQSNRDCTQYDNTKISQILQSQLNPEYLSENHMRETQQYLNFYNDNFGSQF
Description: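 Universal 'all 10-mer' protein binding microarrays (Agilent AMADID 015681) probed with GST-tagged S. cerevisiae TFs (full-length or DBD) made by in vitro transcription/translation (PURExpress), about 100-200 nM. Bound TF was detected with fluorescent anti-GST. Each ungapped 8-mer (which stands for itself and its reverse complement) is scored by the PBM enrichment score (E-score), a modified Wilcoxon-Mann-Whitney statistic from -0.5 to +0.5, computed with the Universal PBM Analysis Suite. Scale: above 0.35 generally sequence-specific binding.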

Sequence | PBM E-score
CAAAACGG | 0.308
AGGGCACC | 0.0197
GCGGCGGA | 0.358
ACCATCCG | -0.144
ACCACGGG | -0.0439
CGATCAGA | -0.053
CGATAGAC | 0.00428
CGCCGTTA | 0.381
CTGCAGGC | -0.372
TATGCATA | 0.00403
CCGCCCCG | 0.273
TACGGCTA | 0.349
GTGCCTCA | 0.365
CAGAGCCG | 0.338
GTCTACAA | -0.0248
GAAAAGGC | 0.145
GGCGGCAA | 0.286
AGACCTCG | -0.157
ATAGTGCC | 0.311
CTTTTTGC | 0.0819
ACACGGTG | 0.154
CCGGCGCG | 0.298
CAGGGGCA | -0.0911
AGGTGCCA | -0.0228
CGTGCCAG | 0.172

Sequence | PBM E-score
ATCACGGA | -0.0235
TTCGGCAA | 0.088
ATGCCTCC | -0.0159
AGGTGCGG | 0.189
ACGGTGCC | 0.396
ACTGGAAG | -0.2
CATGATTA | 0.171
CTCCGCCC | -0.192
ACTCAAGA | -0.0476
ACGAGGCT | 0.323
CCCGCTTA | 0.0273
AGGGCGAG | -0.12
GCCGTAAA | 0.369
CAGGCACC | -0.107
ACTCACAC | -0.063
GAGCGGCC | 0.156
AGGTGGCC | -0.294
CAGCCTTC | -0.091
CTGCATTC | -0.111
GAATGCCA | 0.134
AGCCGTAA | 0.31
AACCGTGG | -0.00732
CCGTGCGC | 0.433
TCACGGCA | 0.401
CAGGCGCG | 0.113

Sequence | PBM E-score
CACACGGG | 0.235
ACGAGGGA | -0.0556
TGCCGTAA | 0.34
ATTCTAAG | 0.126
GCAACTAA | 0.263
CGTATAAC | 0.217
CCCGTCTA | -0.0264
ACGCCGCC | 0.355
AAACTCGG | -0.0615
AACCCACT | 0.00826
AATTGCCA | -0.00723
CAAAGGCA | 0.184
CCAAAGAA | 0.068
ATCGCGCC | 0.394
AAAGGCGG | 0.111
CCCGTTTA | 0.185
CAGGCACG | 0.174
CCCCTGCC | -0.198
CCGTGCCG | 0.47
TCACCGCA | -0.0824
GTTTCTCA | -0.115
ACGGCGAC | 0.467
TCGTACAA | 0.157
CCCGCACC | -0.149
GACGCGAC | -0.0598

Sequence | PBM E-score
GCTCTCGA | -0.144
GACTACGC | -0.174
ACTGGACG | -0.112
CACTGCCC | -0.071
CCATGCCG | 0.336
CACTCTGC | -0.129
ACGGTTAA | 0.0599
CCCGCATA | 0.21
GATCTTCA | -0.025
CGGCCTTA | 0.293
CGTCACGA | 0.0354
CTAACGGC | 0.313
AAGCCGCA | 0.386
ACGGCGAG | 0.437
AAAATGCT | 0.164
CCTTACAG | 0.0881
GCCGCGGA | 0.343
GACGGCTA | 0.235
ATCGGCAG | -0.00845
AGAGGCAC | 0.366
TCCCAGGA | -0.255
CGTGCCGA | 0.352
AGCCCTGC | 0.0478
AGCAAGGC | 0.29
CCGGCAAC | 0.0817

Sequence | PBM E-score
CTGCATGC | 0.12
CCCGTAAC | -0.112
CTCGTGCC | 0.294
AACGCGGG | 0.184
AAACGCTT | -0.0887
TAGGGCGA | 0.178
CAGACCCC | -0.381
ACGCCTTC | 0.204
AAAAGCTC | -0.131
AAACATTT | 0.0291
CACAGAAA | -0.00471
AGATAGTA | 0.0718
GCCGCTCC | 0.398
GCCGTCGA | 0.278
CGCACCAC | 0.063
ACGCCGTC | 0.41
AGGCCGTA | 0.298
GAGATATC | 0.0576
AGGCTATG | -0.196
AGCTAACC | -0.159
AGCTTACA | 0.0627
CCGACCAG | -0.144
GCGCTCGA | 0.0767
ACGCACGG | 0.419
ATCGCGCG | 0.235

Sequence | PBM E-score
AGTGCGGA | 0.224
CCATTAGG | -0.209
AGTTGGGA | -0.114
AGAACGGC | 0.387
AGCACGGA | 0.114
CTGCACTC | 0.109
CAAGCGGG | -0.168
AAACGGAT | 0.259
ATCTTGAG | -0.0881
GACCGAGC | -0.228
ACGGTCTC | -0.041
GCGGCGAA | 0.427
AAGGCACA | 0.338
GCGCGGCA | 0.483
CCGCCGTC | 0.255
ATACCTGG | -0.284
AGCCTTGG | -0.138
ATGCTATC | -0.218
CGCCATCA | -0.144
GGAGCACC | -0.188
GAAGAGGA | -0.286
GGGCGCGA | 0.28
ATGCCGCG | 0.475
GACGTGCC | 0.238
CAAGGCTA | 0.275

Sequence | PBM E-score
GGCACGGA | 0.376
AGGCGTTC | 0.0316
GTCGGCAC | 0.172
CCCGCCGA | -0.0885
GAAGCCGC | 0.393
AAGGCAAA | 0.247
CTTCAGAC | -0.00198
GACGCGGC | 0.466
AGCGCCTA | 0.182
CATGTAGG | -0.00116
ACGGTGCA | -0.00717
AGCAACCC | -0.306
CGCCTTTA | 0.129
CTCGGCGA | 0.123
CGAGGCAC | 0.384
CGGCATGC | 0.338
AAGGCCGT | 0.358
ATAAAGGG | 0.0416
CCCGCGGA | 0.0756
AAACGGTG | 0.1
GAGGCACA | 0.332
CCGCGCCC | 0.279
GAAGTGAC | -0.0146
